Laboratory results taken from PubChem BioAssay (NCI).
This is part of a sample that, as a whole, favours compounds with a hit. Of some 79,000 tested, about 15% had one in any assay. Values without a mark were called inactive. The source made the active and inactive calls. Cut-off read from the data, not from the text of the source: active = growth inhibition above about 70%; inactive = the rest.

Tests used:
[1] = NCI Yeast Anticancer Drug Screen. Data for the rad50 strain (AID 155);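 note: 0% = growth of vehicle-only cultures of the same strain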; conditions: S. cerevisiae rad50 strain growth inhibition, active compounds read high
Method in brief: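 A DNA repair-deficient yeast mutant serves as the test organism; compound-induced growth inhibition is calculated against vehicle-treated cells.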

[2] = NCI Yeast Anticancer Drug Screen. Data for the mec2-1 strain (AID 157); conditions: S. cerevisiae mec2-1 strain, active compounds read high
Method in brief: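 Compounds were applied to mec2-1 yeast cells. Their growth was then compared with that of vehicle-treated cultures to give growth inhibition.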

[3] = NCI Yeast Anticancer Drug Screen. Data for the sgs1 mgt1 strain (AID 161);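 note: 0% = growth of cultures given vehicle only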; conditions: S. cerevisiae sgs1 mgt1 strain, active compounds read high
Method in brief: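 This yeast growth screen uses a strain with defined DNA-repair lesions; compound-treated growth is compared with vehicle-treated growth.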

[4] = NCI Yeast Anticancer Drug Screen. Data for the cln2 rad14 strain (AID 165);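 note: 0% = growth equal to vehicle treated cultures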; conditions: S. cerevisiae cln2 rad14 strain, active compounds read high
Method in brief: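 Strain: cln2 rad14 yeast, altered in cell cycle control and DNA damage repair. Read-out: growth inhibition vs vehicle.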

[5] = NCI Yeast Anticancer Drug Screen. Data for the bub3 strain (AID 167); conditions: S. cerevisiae bub3 mutant strain, active compounds read high
Method in brief: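 Inhibition values come from growth of compound-treated mutant yeast normalised to vehicle-treated controls.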

[6] = NCI Yeast Anticancer Drug Screen. Data for the mlh1 rad18 strain (AID 175); conditions: S. cerevisiae mlh1 rad18 strain growth inhibition, active compounds read high
Method in brief: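 A repair-deficient yeast strain is exposed to test compound, and growth is scored relative to vehicle-treated controls.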

[7] = at 5.0 µM (retest, dose inferred, filed as 0.5)
[8] = at 50.0 µM (retest, dose inferred, filed as 5.0)

SMILES | growth inhibition [1, 7] [%] | growth inhibition [1, 8] | growth inhibition ([1]; at 50.0 µM) | growth inhibition [2, 7] [%] | growth inhibition [2, 8] | growth inhibition ([2]; at 50.0 µM) | growth inhibition [3, 7] | growth inhibition [3, 8] | growth inhibition ([3]; at 50.0 µM) | growth inhibition [4, 7] | growth inhibition [4, 8] | growth inhibition ([4]; at 50.0 µM) | growth inhibition [5, 7] | growth inhibition [5, 8] | growth inhibition ([5]; at 50.0 µM) | growth inhibition [6, 7] [%] | growth inhibition [6, 8] | growth inhibition ([6]; at 50.0 µM)
O=C(O)C1C(C(=O)O)C2C(=O)C=CC1N2Cc1ccccc1 (stereo unspecified) | 11 | 46% | 79.8% (active) | 1 | 61% | 81.2% (active) | 5% | 65% | 78.5% (active) | -8% | 31% | 46.3% | 21% | 73% (active) | 91.4% (active) | 3 | 76% (active) | 87.8% (active)
O=C(Nc1nnc(-c2ccccc2)s1)c1cc(=O)c2cc(Cl)ccc2o1 | -3 | 45% | 99.3% (active) | 0 | 58% | 99.7% (active) | -3% | 78% (active) | 99.5% (active) | 6% | 62% | 98.8% (active) | 4% | 77% (active) | 99.4% (active) | 2 | 71% (active) | 98.9% (active)
CC(C(=O)c1ccc2cc(Br)c3ccccc3c2c1)N(C)C (stereo unspecified) | -6 | 99% (active) | 99.4% (active) | 1 | 99% (active) | 98.5% (active) | -14% | 100% (active) | 99.2% (active) | -5% | 99% (active) | 99.5% (active) | 25% | 99% (active) | 99.4% (active) | 5 | 99% (active) | 99.3% (active)
Cn1c(=NCCc2ccccc2)oc2ccc(Cl)cc21 | -6 | 17% | 6.15% | -7 | 9% | 1.7% | -7% | 29% | 30.3% | -4% | 16% | 73% (active) | 4% | 33% | 18.6% |  |  | 
O=S(=O)(CC(Br)CCl)c1ccccc1 (stereo unspecified) | 2 | 72% (active) | 15.1% | 2 | 55% | 31.3% | -1% | 46% | 40.5% | 4% | 17% | -62.6% | 5% | 38% | 54.8% | 13 | 76% (active) | 57%
CC(C)(Br)C(Br)C(=O)C(Br)C(C)(C)Br (stereo unspecified) | -1 | 8% | 52.2% | -2 | 26% | 48.6% | -4% | 31% | 63.6% | -2% | 15% | -7.9% | -2% | 40% | 19.6% | -1 | 31% | 69%
O=C(O)C1CCCCC1.[Ag] | 43 | 99% (active) | 90.3% (active) | 42 | 99% (active) | 92% (active) | 99% (active) | 99% (active) | 93.2% (active) | 99% (active) | 99% (active) | 91% (active) | 99% (active) | 100% (active) | 90.6% (active) | 34 | 100% (active) | 90.5% (active)
COc1ccc(C23OCCN2C(=O)c2ccccc23)cc1 (stereo unspecified) | 4 | -3% | 97% (active) | -15 | -6% | 97.1% (active) | -4% | 2% | 97.5% (active) | -4% | -2% | 92.7% (active) | -31% | -2% | 96.3% (active) |  |  | 
ON=C(CC(O)(C(F)(F)Cl)C(F)(F)Cl)CC(O)(C(F)(F)Cl)C(F)(F)Cl | 50 | 99% (active) | 99.7% (active) | 69 | 100% (active) | 99.6% (active) | 37% | 99% (active) | 99.5% (active) | 68% | 99% (active) | 99.5% (active) | 23% | 100% (active) | 99.8% (active) |  |  | 
O=c1c2ccccc2sc2c(CO)ccc(NCCN3CCCCC3)c12 | -5 | 45% | 71.2% (active) | 6 | -21% | 23.6% | -9% | 35% | 34.5% | -21% | 13% | 24.5% | 12% | 13% | 25.4% | 2 | 40% | 40.1%
